# Screening results as filed in PubChem.
# The list is not random: actives were taken first. Their share in the collection is about 21%.
# HCV inhibitor – qHTS Assay for Inhibitors of Hepatitis C Virus (HCV); Huh7.5.1 HCVcc-Cre infection, luciferase reporter, 44 h; Potency, µM (highest dose often 41.8 µM), for the others: top-dose activity change, negative = inhibition, actives largely listed as inhibitors; 340,000 compounds, 3.4% hits; AID 651820, 2012; also: potency is read from the fitted curve at half-maximal effect; % is scaled to controls: 0 for no effect and ±100 for the full control effect
#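 After 44 h co-culture of compound, cells and HCVcc-Cre (~0.5 moi), substrate is added for 15 min at room temperature and luciferase measured over 15 sec. Cells were seeded at 1,000/well and pre-cultured 4 h.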
# Cycloheximide cs – Cycloheximide Counterscreen for Small Molecule Inhibitors of Shiga Toxin. cell reporter, cycloheximide protein synthesis inhibition counterscreen. max response, %. 300,000 compounds, 12% hits; in the data active = max response mostly above about 13%, no sharp cut-off; inactive = mostly below about 14%; also: read at 38.3 µM for the half of the compounds with a filed dose; 0% is about no effect
# Pf growth 48h – Primary qHTS for delayed death inhibitors of the malarial parasite plastid, 48 hour incubation; 310,000 compounds, 5.9% hits; AID 504832, 2011; P. falciparum luciferase growth in erythrocytes, 48 h; Potency, µM (doses to about 28.7 µM), inactives show top-dose activity change, negative = inhibition, hits mostly inhibitors; also: potency is read from the fitted curve at half-maximal effect; % is scaled to controls: 0 for no effect and ±100 for the full control effect
#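 Read-out is firefly luciferase luminescence from an integrated reporter in P. falciparum, so falling signal marks reduced parasite growth. Infected erythrocytes were at 2% hematocrit and 0.1% parasitemia (final) in Albumax-supplemented RPMI 1640.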
# HCMV antiviral – qHTS Assay for inhibitors of the human cytomegalovirus (HCMV); HFF cells, HCMV-luciferase reporter, 72 h; stronger effect = lower value; activity change, negative = inhibition, % at 57.5 µM; 410,000 compounds, 4.5% hits; AID 1259415, 2018; in the data active = activity change below about -60%; inconclusive = no clear call, values can overlap the other calls; inactive = above about -39%; also: % is scaled to controls: 0 for no effect and ±100 for the full control effect
#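 Cell-based, HFFs, 1000 cells/well, 16 h 37C; cpds in DMSO + HCMV-luc, MOI 1 PFU/cell; 72 h 37C; OneGlo luminescence after 5 min RT; norm. to buffer vs Salinomycin 10uM.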
# Pf growth 96h – Primary qHTS for delayed death inhibitors of the malarial parasite plastid, 96 hour incubation | 320,000 compounds, 6.9% hits | Potency, µM (highest dose often 28.7 µM), for inactives: at the highest dose activity change, negative = inhibition, actives largely listed as inhibitors | P. falciparum luciferase reporter growth, 96 h; also: potency is read from the fitted curve at half-maximal effect; % is scaled to controls: 0 for no effect and ±100 for the full control effect
#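 Readout is luminescence from an integrated firefly luciferase in P. falciparum. Red cells, 2% hematocrit and 0.05% parasitemia final, were cultured with compound through two parasite generations (96 hours) at 37 C, 5% CO2.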
# Shiga inhibitor – A qHTS for Small Molecule Inhibitors of Shiga Toxin; Vero cells, Shiga toxin protein synthesis inhibition reporter; inhibition, % at 38.7 µM; 290,000 compounds, 9.2% hits; AID 2315, 2010; in the data active = inhibition mostly above about 28%, no sharp cut-off; inactive = mostly below about 43%; also: 0% is about no effect
# * marks the source's active call; other numbers are inactive results; ? = inconclusive; · = no result given; + = active, no number; ! = not active in a repeat; [ ] = remark or other dose. Unless noted, calls follow the shape of the dose curve; as a rule, active = well fitted inhibition curve with a large enough effect; inconclusive = small, poorly fitted or top-dose-only effect, or another doubt; inactive = no such curve, though single readings can be large or run the other way.
SMILES,HCV inhibitor,Cycloheximide cs,Pf growth 48h,HCMV antiviral,Pf growth 96h,Shiga inhibitor
Cc1ccc(N2CCN(C(=O)c3cnn(-c4ccc(C)c(C)c4)c3C3CCNCC3)CC2)c(C)c1,·,·,·,-97*,·,·
Cc1cc(C)c(C(=O)N2CCCC(N3CCN(c4cccc(C(F)(F)F)c4)CC3)C2)o1 (stereo unspecified),11µM*,7,?,-17,?,-11
CCn1cnc2c1c(=O)n(Cc1cccc([N+](=O)[O-])c1)c(=O)n2Cc1ccccc1,-18%,0,8.3µM*,19,?,-10
O=C(c1ccccc1)c1ccc(OCC(O)CNCc2ccc(F)cc2)cc1 (stereo unspecified),-4%,-5,?,13,?,-10
COc1ccc2c(C)nc(N/C(N)=N/S(=O)(=O)c3ccc(C)cc3)nc2c1,?,-2,?,7,?,-7
O=C(Nc1ccc(Cl)c(Cl)c1)N1N=CCC1c1ccccc1 (stereo unspecified),10µM*,12,-1%,-66*,?,2
CNC(=S)N1CCN(c2c(F)cc3c(=O)c(C(=O)O)cn(C4CC4)c3c2OC)CC1C (stereo unspecified),30%,-9,·,-22,13µM*,-12
Cc1cc2oc(C(=O)Nc3nonc3C)c(C)c2cc1C,12%,57*,124%,96,?,165*
CC(C)[C@H]1C(=O)Nc2ccccc2N1C(=O)N[C@@H](Cc1ccccc1)C(=O)N[C@@H](Cc1ccccc1)C(=O)O,2%,-4,-3%,6,?,-6
O=C(Nc1cccc(Cl)c1)c1ccc(OC(=S)N2CCOCC2)cc1,13µM*,39*,370%,?,-11%,103*
Cc1ccc(C(=O)CSc2nc3ccccc3o2)cc1,-26%,26*,·,-61*,?,50
Cc1ccc(S(=O)(=O)CCC(=O)Nc2cccc(S(=O)(=O)N3CCCCCC3)c2)cc1,-13%,·,?,-9,?,·
CC(C)(C)c1ccccc1NC(=O)c1cc(-c2ccncc2)nc2ccccc12,11µM*,·,·,15,·,·
CS(=O)(=O)Nc1ccc(C2=NN(S(C)(=O)=O)C(c3ccccc3)C2)cc1 (stereo unspecified),12%,20,25%,119,135%,42*
CCN1C(=O)c2cccc3c(NC(=O)c4ccc5c(c4)OCCO5)ccc1c23,?,13*,-16%,27,?,10
CCCCCCSc1cccc(-c2nc3ccccn3c2NCc2ccccc2)c1,-22%,·,·,-65*!,·,·
CCCCC(=O)Nc1nc(C)c(-c2csc(Nc3ccccc3OC)n2)s1,-27%,2,?,-36,?,-4
O=C(NC(=S)Nc1ccc2[nH]c(=O)[nH]c2c1)c1cccc(F)c1,9%,-8,41%,-27,4%,-9
O=C(COCc1cc(-c2ccc3c(c2)OCO3)on1)Nc1cc(C(F)(F)F)ccc1Cl,·,·,·,8,·,·
O=C(CCc1ccc(S(=O)(=O)N2CCOCC2)cc1)N/N=C/c1ccc(F)cc1F,31%,4,?,1,?,0
COc1cc(NC(=O)c2ccc(Br)o2)ccc1NC(=O)c1ccccc1Cl,10µM*,9,10µM*,·,·,12
FC(F)(F)c1ccc(CN2C[C@@H]3C(c4ccc(Cl)nc4)C4(c5cccnc5)CC3(C4)[C@H]2c2ccccc2)cc1 (stereo partly specified),-8%,1,3.3µM*,-67*,2.3µM*,3
CCN(CC)C1Oc2cc3c(cc2C(c2cccc(OC)c2O)C1C)OCO3 (stereo unspecified),-17%,·,·,-9,·,·
Cc1ccc(S(=O)(=O)N(C)C)cc1NC(=O)c1cccnc1Oc1ccccc1,-9%,-1,-11%,9,-1%,-5
Cc1cc(C(=O)OCC(=O)N2CC(=O)Nc3ccccc32)c(C)n1-c1ccccc1,?,8,?,?,?,10
SMILES,HCV inhibitor,Cycloheximide cs,Pf growth 48h,HCMV antiviral,Pf growth 96h,Shiga inhibitor
CCOC(=O)CN(Cc1ccccc1)C(C(=O)NC1CCCCC1)c1ccc(OC)cc1 (stereo unspecified),·,·,·,2,·,·
CN(C)c1ccc(-c2cccc(C3CC=CC4C3C(=O)N(Cc3ccccc3)C4c3ccc4ccccc4c3)c2)cc1 (stereo unspecified),9%,4,9.3µM*,17,?,21
CCOC(=O)C1=C(C)NC(=O)NC1c1ccc(N(CC)CC)cc1 (stereo unspecified),?,-8,·,6,?,-14
Cc1ccsc1/C=N/Nc1nc2ccccc2s1,?,70*,265%,11,?,146*
Cc1ccc(-n2ccnc(SCC(=O)NC3CCCCC3)c2=O)cc1F,5%,·,4%,-11,9%,·
COc1cccc(-c2ncn(CCc3ccccc3OC)c2CC(C)C)c1,·,·,·,-88*,·,·
COc1ccc(-c2csc(NC(=O)CN3C(=O)C4CCCCC4C3=O)n2)cc1OC (stereo unspecified),?,-9,-25%,-5,-26%,-9
CCOC(=O)COc1ccc(CC)cc1C(=O)c1ccn2nc(-c3ccc(Cl)cc3)cc2n1,·,·,·,11,·,·
Nc1ncnc2c1ncn2C1OC(COP(=O)(O)O)C(O)C1O (stereo unspecified),7%,0,9%,101,0%,-6
CCn1c(=O)c2sccc2n2c(CCC(=O)Nc3ccc(C(C)C)cc3)nnc12,·,·,·,-8,·,·
COc1ccccc1N(CC(=O)NCCSCc1ccccc1)S(C)(=O)=O,3%,-5,-2%[0.00184 µM],2,?,-8
O=C(Nc1ccccc1F)c1csc(COCCO)n1,·,·,·,26,·,·
O=C(COc1ccccc1)NCC(=O)Nc1ccncc1,28%,·,10%,-13,76%,·
O=C(/C=C/c1ccc(Cl)cc1)NC(=S)Nc1ccc(C(=O)O)cc1,13%,-2,·,-9,-9%,-6
Cc1ccc2c(CSc3nc4nc(C)cc(C)n4n3)cc(=O)oc2c1,-17%,-2,?,-12,?,-19
CCCCCCc1cc2cc(C(=O)Nc3ccc(OC)cc3)c(=O)oc2cc1O,?,-2,?,-61*,-7%,-9
Cc1cc(NC(=O)c2cc(-c3ccc(OC(C)C)cc3)nc3ccccc23)no1,?,20*,?,5,-13%,39
CC(=NCCN1CCOCC1)C1=C(O)c2ccccc2C1=O,6%,2,53%,-102*,33%,-10
COc1ccc(CNC(=O)Cn2ncn3cccc3c2=O)cc1,·,26*,252%,55,335%,30
Cc1cc2oc(=O)c(CC(=O)NCCc3ccccc3F)c(C)c2c2occ(C(C)(C)C)c12,·,·,·,-36,·,·
CS(=O)(=O)c1cnc2c(-c3ccc(F)cc3)cnn2c1N,-16%,58*,76%,71,188%,61*
Cc1ccccc1CN1C(=O)c2ccccc2Sc2ccc(C(=O)NCCN3CCOCC3)cc21,?,-3,8.3µM*,0,?,9
